Activity calls are given as the source filed them. How the calls were made is not given here.
target: Lysosomal alpha-glucosidase (Homo sapiens) (UniProt P10253); assay: Direct Measure of the Activation of Acid alpha-Glucosidase Catalytic Rate; details: purified enzyme, 4MU-alpha-Glc conversion, LC-MS; at 37.5 µM; stronger effect = higher value
Text: NIH Chemical Genomics Center [NCGC] NIH Molecular Libraries Probe Production centers Network [MLPCN] MLPCN Grant: 1R03MH084841-01 Assay Submitter (PI): Wei Zheng NCGC Assay Overview: Alpha-glucosidase is responsible for hydrolysis of terminal, non-reducing 1,4-linked alpha-D-glucose residues with release of alpha-D-glucose. It is a lysosomal hydrolase that is required for the degradation of a small percentage (1-3%) of cellular glycogen in human. Deficiency of this enzyme results in glycogen-storage disease type II (GSDII), also referred to as Pompe disease, an autosomal recessive disorder. Structurally normal glycogen is accumulated in lysosomes and cytoplasm in affected patients, primarily in muscle tissues. Excessive glycogen storage within lysosomes may interrupt normal functioning of other organelles and leads to cellular injury. In turn, this leads to enlargement and dysfunction of the entire organ involved (eg, cardiomyopathy and muscle weakness). It has reported that the improper folding and trafficking of alpha-glucosidase resulting from the genetic mutations may account for a significant number of Pompe patients. […]
The catalysis rate of the 4MU-alpha-Gluc substrate by acid alpha-glucosidase was measured using LC-MS. […] (5) Add 50 ul stop solution (1M NaOH and 1M Glycine mixture, pH 10) (6) Run LC-MS and integrate peaks to quantitate amount of product

Row | Compound | substrate conversion
1 | CCCN1CNc2c(c(=O)[nH]c(=S)n2CCc2ccc(OC)c(OC)c2)C1 | 28% (active)

same assay, conditions: purified enzyme, 4MU-alpha-Glc conversion, LC-MS; conversion; at 5 µM; stronger effect = higher value

Row | Compound | substrate conversion [%]
2 | CCCN1CNc2c(c(=O)[nH]c(=S)n2CCc2ccc(OC)c(OC)c2)C1 | 20

Reference: PubChem BioAssay AID2293 (National Center for Advancing Translational Sciences (NCATS), 2010)
